Structures are written as SMILES. Records with an inconclusive call do not appear. Active and inactive are the calls of the source. Unless noted, calls come from the whole dose curve; as a rule, active = well fitted cell-killing curve with a large enough effect in the repeat runs (not every such curve was filed as active); inconclusive = weak or mixed curves, or effect the other way; inactive = no such curve, though single readings can be large or run the other way.
% is set by controls: 0 for no effect and ±100 for the full control effect.

Chain of Nuclear receptor subfamily 1 group I member 3 (Homo sapiens) (Q14994 whole entry, looked up): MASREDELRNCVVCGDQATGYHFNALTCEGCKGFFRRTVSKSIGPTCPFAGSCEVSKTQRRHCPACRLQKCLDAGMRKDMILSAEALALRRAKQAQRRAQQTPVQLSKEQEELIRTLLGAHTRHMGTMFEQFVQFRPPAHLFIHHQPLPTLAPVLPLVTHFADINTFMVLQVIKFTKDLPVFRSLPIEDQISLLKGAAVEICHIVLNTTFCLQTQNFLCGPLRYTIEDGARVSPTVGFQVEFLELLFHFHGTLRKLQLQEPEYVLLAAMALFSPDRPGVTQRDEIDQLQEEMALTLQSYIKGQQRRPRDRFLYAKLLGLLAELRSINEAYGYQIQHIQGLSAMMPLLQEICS

The first test addresses Nuclear receptor subfamily 1 group I member 3 (Homo sapiens) (UniProt Q14994). Briefly: qHTS assay to identify small molecule agonists of the constitutive androstane receptor (CAR) signaling pathway (AID 1224839; active = well fitted activation curve with a large enough effect in the repeat runs;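 note: HepG2 cells stably carrying human CAR and a CYP2B6 luciferase reporter; nearly all actives have a fitted effect of over 15% in size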). The conditions noted are these: HepG2 hCAR CYP2B6-luciferase, agonist mode, 24 h; series mostly up to 92.4 µM; activation: at the top concentration. Summed up:
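Readout: firefly luciferase luminescence via ONE-Glo. System: HepG2 double-stable for hCAR and CYP2B6-2.2kb. Conditions: 15-point compound titration, PK11195 at 0.75 uM final, 24 h incubation.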
A general note: In qHTS, concentration-response curves come from the screen itself.
Consider `C=C[C@](C)(O)CC[C@@H]1[C@@]2(C)CCCC(C)(C)[C@@H]2CC[C@@]1(C)O`, for which the “activation” value is 6.92% (inactive). `CC(O)C#CC(C)O` (stereo unspecified): the “activation” value was -16.1% (inactive). For `Cc1nc(Nc2ncc(C(=O)Nc3c(C)cccc3Cl)s2)cc(N2CCN(CCO)CC2)n1`, the “activation” value was -12.8% [at 42.5 µM] (inactive). Regarding `COCC(=O)O[C@]1(CCN(C)CCCc2nc3ccccc3[nH]2)CCc2cc(F)ccc2[C@@H]1C(C)C`, the “activation” value was -21.8% [at 42.5 µM] (inactive).

In the case of `Cc1ccc(CCn2c3c(c4cc(Cl)ccc42)CN(C)CC3)cn1`, the “activation” value is -3.76% [at 42.5 µM] (inactive). In the case of `C=CC(=C)CCC=C(C)C`, the “activation” value is -2.58% (inactive). Take `CCC(C)(C)c1cc(O)c(C(C)(C)CC)cc1O`: the “activation” value was -4.48% (inactive).

On to `CCCOc1sc(C(=O)N2CCC(c3cc(CN)ccc3F)CC2)c(C)c1Br`, for which the “activation” value is -28.4% (inactive).

System in the next test: not listed separately
Put plainly: qHTS assay to identify small molecule antagonists of the estrogen related receptor signaling pathway with the pleiotropic PPARgamma coactivator (PGC) from Tox21 10K library - cell viability counter screen (AID 1224840). Note: nearly all actives have a fitted effect of over 40% in size. Note: potency is the fitted concentration of half-maximal effect. The conditions noted are these: PGC/ERR reporter cells viability, CellTiter-Fluor, 17.5 h; series mostly up to 92.4 µM; viability change, negative = cytotoxic: at the top concentration. Summed up:
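PGC/ERR cells (2,000/well) plated 6 h, then compound-treated for 17.5 h at 37 C. Viability measured by CellTiter-Fluor fluorescence after 30 min at 37 C, multiplexed with the pathway assay.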
As for `Clc1cccnc1`, the “viability change, negative = cytotoxic” value was 5.92% (inactive). Consider `C=C[C@](C)(O)CC[C@@H]1[C@@]2(C)CCCC(C)(C)[C@@H]2CC[C@@]1(C)O`, for which the Potency was 61.1 µM (active). With `Clc1nc2ccccc2s1`, the “viability change, negative = cytotoxic” value was -2.7% (inactive). Consider `COCC(=O)O[C@]1(CCN(C)CCCc2nc3ccccc3[nH]2)CCc2cc(F)ccc2[C@@H]1C(C)C`, for which the Potency was 29.8 µM (active). Take `O=C(O)CCn1c2c(c3ccccc31)C[C@H](NS(=O)(=O)c1ccc(F)cc1)CC2`: the “viability change, negative = cytotoxic” value was 2.1% [at 42.5 µM] (inactive).

On to `CC(C)=CC1CC(C)CCO1` (stereo unspecified), for which the “viability change, negative = cytotoxic” value is -0.243% (inactive). Same read-out and setting: next, `CCC(=O)CC(C)CC` (stereo unspecified): 0.87% [at 0.349 µM] (inactive); `O=Cc1ccc(F)cc1`: -4.17% (inactive).

Regarding `CCOC(=O)N1CCC(=C2c3ccc(Cl)cc3CCc3cccnc32)CC1`, the Potency is 30.6 µM (active). Regarding `Clc1ccccc1CN1CCc2sccc2C1`, the “viability change, negative = cytotoxic” value is 14.9% [at 42.5 µM] (inactive). As for `Cc1cn[nH]c1`, the “viability change, negative = cytotoxic” value was 19.6% [at 42.5 µM] (inactive). Regarding `CCOB(OCC)OCC`, the “viability change, negative = cytotoxic” value is 0.381% (inactive).

For `CCCCC(CC)COC(=O)c1ccc(O)cc1` (stereo unspecified), the “viability change, negative = cytotoxic” value is -20.6% (inactive). As for `CC(=O)Nc1ccc(O)cc1`, the Potency entry is “inactive”. Take `C=CC(=C)CCC=C(C)C`: the “viability change, negative = cytotoxic” value was -6.02% (inactive). Take `c1ccc(Sc2ccccc2)cc1`: the “viability change, negative = cytotoxic” value is 2.86% (inactive). `CC(CN(C)C)CN1c2ccccc2CCc2ccccc21` (stereo unspecified): the “viability change, negative = cytotoxic” value is -15.9% [at 42.5 µM] (inactive).

In the case of `CCCOc1sc(C(=O)N2CCC(c3cc(CN)ccc3F)CC2)c(C)c1Br`, the Potency was 56 µM (active). With `CCCCCCCC(C)=O`, the “viability change, negative = cytotoxic” value was -2.7% (inactive). The same measure, in the same setting: then `C=CCCCCCCC=C`, with -7.67% (inactive); and `Cc1cc(C)c(C=O)c(C)c1`, with 4.3% (inactive); and `C/C=C/C=N/NC(=O)c1ccncc1`, with 2.32% [at 42.5 µM] (inactive). Same read-out and setting: next, `CCCCCCC(C)Nc1ccc(Nc2ccccc2)cc1` (stereo unspecified): -29.4% (inactive).

System in another test: not listed separately
Put plainly: qHTS assay to identify small molecule antagonists of the estrogen related receptor signaling pathway with the pleiotropic PPARgamma coactivator (PGC) from Tox21 10K library (AID 1224841; call rule not given here; note: actives are mostly falling curves and most rising ones were filed inactive; nearly all actives have a fitted effect of over 50% in size; note: potency is the fitted concentration of half-maximal effect). The conditions noted are these: PGC/ERR reporter cell line, ONE-Glo luciferase, 18 h; series mostly up to 92.4 µM; activity, negative = inhibition: at the top concentration. Summed up: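 PGC/ERR cell line, 2,000 cells/well, pre-incubated 6 hours at 37 C, then exposed to compounds for 18 hours at 37 C; luciferase read with One-Glo luminescence after 30 min at room temperature.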
As to `Cc1nc(Nc2ncc(C(=O)Nc3c(C)cccc3Cl)s2)cc(N2CCN(CCO)CC2)n1`, the “activity, negative = inhibition” value is -41.8% [at 42.5 µM] (inactive). Turning to `Cc1ccc(CCn2c3c(c4cc(Cl)ccc42)CN(C)CC3)cn1`, the “activity, negative = inhibition” value is 50.8% [at 42.5 µM] (inactive). Turning to `NC(=O)c1nc(-c2cccc(-c3cc(F)ccc3OCC(F)(F)C(F)(F)F)c2)n[nH]1`, the Potency was 24.3 µM (active). In the case of `Oc1c(Br)cc(Br)c2cccnc12`, the “activity, negative = inhibition” value was 185% [at 42.5 µM] (inactive). For `O=C1c2c(O)ccc(O)c2C(=O)c2c(NCCNCCO)ccc(NCCNCCO)c21`, the “activity, negative = inhibition” value was -93.9% [at 42.5 µM] (inactive).

Source of the values: PubChem BioAssay (Tox21).
